High-throughput results (PubChem)
Rows were chosen to be rich in hits. Some 0.87% of all compounds tested hit in one or more screens of this group.
WRN inhibitor: blocks human WRN helicase; Q14191; AID 651768; WRN helicase unwinding, fluorescent forked duplex, kinetic; Potency, µM (series often up to 114 µM), usual class: inhibitors; actives 0.46% (n = 360,000); further: nearly all actives have a fitted effect of over 55% in size
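Primary qHTS, 1536-well format. 20 nM WRN + compound, 15 min RT; start with 100 nM forked fluorophore/quencher duplex, 2 mM ATP (final); kinetic read ex 525/em 598 nm.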
RECQ1 helicase: blocks DNA unwinding by human RECQ1. P46063. RECQ1 DNA unwinding, red fluorescence kinetic read. Potency, µM (doses to about 57.3 µM), actives largely listed as inhibitors. actives 0.54% (n = 240,000); further: nearly all actives have a fitted effect of over 30% in size
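50 nM RECQ1T1 preincubated 15 min with compound in Tris pH 8.0 buffer with MgCl2, DTT, Tween-20 and 2.5 ug/ml poly(dI-dC); started with 200 nM TAMRA/BHQ-2 forked duplex and 2 mM ATP. Unwinding read as fluorescence (525/598 nm), two reads 2 h apart.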
BLM inh: Bloom syndrome helicase (human) inhibition | recombinant BLM DNA unwinding, fluorescence dequenching | Potency, µM (highest dose often 56.1 µM), actives largely listed as inhibitors | actives 0.2% (n = 350,000) | P54132 | AID 2528; further: nearly all actives have a fitted effect of over 35% in size
FEN1 inhibitor: human FEN1 inhibition; actives 0.35% (n = 390,000); Recombinant FEN1 flap cleavage, fluorescence, 15 min; Potency, µM (highest dose often 114 µM), actives largely listed as inhibitors; further: nearly all actives have a fitted effect of over 65% in size
Target sequence (P39748 whole entry, looked up): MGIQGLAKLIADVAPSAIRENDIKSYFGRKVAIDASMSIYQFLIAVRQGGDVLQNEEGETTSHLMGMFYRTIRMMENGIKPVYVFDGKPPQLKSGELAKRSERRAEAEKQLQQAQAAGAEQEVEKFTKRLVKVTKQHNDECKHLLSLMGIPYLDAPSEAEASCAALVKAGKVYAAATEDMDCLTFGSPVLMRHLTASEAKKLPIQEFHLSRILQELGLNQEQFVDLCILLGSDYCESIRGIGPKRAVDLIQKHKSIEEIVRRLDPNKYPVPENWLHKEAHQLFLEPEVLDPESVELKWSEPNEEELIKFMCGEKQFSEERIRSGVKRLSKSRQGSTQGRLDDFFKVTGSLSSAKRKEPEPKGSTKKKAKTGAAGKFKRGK
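Compounds are tested as a concentration series against 10 nM FEN1; after a 15 min room-temperature preincubation, 50 nM substrate starts cleavage, with plate reads at 0 and 15 min. Normalized responses are fitted by a Hill equation.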
APEX1 inh: inhibitors of human APE1 endonuclease; P27695; recombinant APE1, TAMRA/BHQ-2 abasic DNA cleavage fluorescence; Potency, µM (series often up to 65.8 µM), actives largely listed as inhibitors; actives 0.35% (n = 350,000); further: nearly all actives have a fitted effect of over 55% in size
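Compound pre-exposure to 0.75 nM APE1, 15 min at ambient temperature. Reaction initiated with 50 nM TAMRA/BHQ-2 THF substrate, read immediately in kinetic mode, 525 nm excitation, 598 nm emission.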
Of the large screens only hits and unclear results are named; the others gave an inactive call; ! = not active in a repeat. The call rests on the fitted dose curve; in most records, active means well fitted curve in the direction sought with a large enough effect; inconclusive means small, poorly fitted or top-dose-only effect, or another doubt; inactive means no such curve, though single readings can be large; an effect the other way counts as inactive or inconclusive.

C=CCn1c(NS(=O)(=O)c2ccccc2)c(S(=O)(=O)c2ccc(C)cc2)c2nc3ccccc3nc21	BLM inh 4.47µM
O=C(OCc1ccc(F)cc1)c1ccc2c(c1)-c1ccccc1C2=O	none
Cc1ccc(CNc2ccc(N3CCNCC3)cc2)cc1	none (no result: WRN inhibitor, RECQ1 helicase, BLM inh, FEN1 inhibitor)
O=S(=O)(Nc1c(S(=O)(=O)c2ccccc2)c2nc3ccccc3nc2n1C1CCCCC1)c1ccccc1	BLM inh 10µM
COc1cc(/C=C2\C(=N)N3N=C(S(C)(=O)=O)SC3=NC2=O)ccc1OCCOc1ccccc1C	WRN inhibitor 50.1µM, APEX1 inh inconclusive (no result: RECQ1 helicase)
Cc1ccc(S(=O)(=O)Nc2cc(C)c(O)cc2C)cc1	none
N#Cc1c(N)sc(=S)c2c1CCCCC2	WRN inhibitor 20µM, RECQ1 helicase inconclusive, FEN1 inhibitor inconclusive, APEX1 inh inconclusive
Cc1ccc2oc(=O)c3c4cc(O)c(O)cc4oc3c2c1	APEX1 inh inconclusive (no result: WRN inhibitor, FEN1 inhibitor)
Cc1nc2ccc(-c3nc4ccc(N)cc4[nH]3)cc2[nH]1	WRN inhibitor inconclusive, FEN1 inhibitor 35.5µM, APEX1 inh inconclusive
Nc1ccc2nc(-c3ccc(Cl)cc3)[nH]c2c1	FEN1 inhibitor inconclusive
CCOC(=O)C1CCC(CN(Cc2ccc(Cl)cc2)S(=O)(=O)c2cc(Cl)cc(Cl)c2)CC1 (centres undefined)	none (no result: WRN inhibitor, RECQ1 helicase, APEX1 inh)
CN(Cc1ccccc1)S(=O)(=O)c1cccc2cccnc12	none
CCOC(=O)C1=C(C)N=c2s/c(=C/c3ccc(OCC(=O)O)cc3)c(=O)n2C1c1ccc(SC)cc1 (centres undefined)	BLM inh inconclusive, APEX1 inh 7.52µM (no result: WRN inhibitor, RECQ1 helicase, FEN1 inhibitor)
CC(C)CC(=O)N[C@H](C(=O)N[C@H](C(=O)N[C@@H](CC(C)C)[C@@H](O)CC(=O)N[C@@H](C)C(=O)N[C@@H](CC(C)C)[C@@H](O)CC(=O)O)C(C)C)C(C)C	RECQ1 helicase 31.6µM!
C=C1C(n2cnc3c(=O)[nH]c(N)nc32)C[C@H](O)[C@H]1CO (some centres undefined)	none (no result: WRN inhibitor, RECQ1 helicase, FEN1 inhibitor, APEX1 inh)
O=C(COc1cccc(Cl)c1)N1CCC(c2nc3ccccc3s2)CC1	none (no result: WRN inhibitor, RECQ1 helicase, APEX1 inh)
CC(=O)Nc1ccc(OCCOc2ccc(/C=C3\C(=N)N4N=C(C)SC4=NC3=O)cc2)cc1	none (no result: RECQ1 helicase)
CCOC(=O)C1=C(C)N=c2s/c(=C/c3cccc([N+](=O)[O-])c3O)c(=O)n2C1c1ccc(OC)cc1OC (centres undefined)	BLM inh inconclusive, APEX1 inh 23.8µM (no result: RECQ1 helicase)
CC(C)C(=O)Nc1nc2c(ncn2[C@H]2CC(O)[C@@H](CO)O2)c(=O)[nH]1 (some centres undefined)	none (no result: WRN inhibitor, RECQ1 helicase, BLM inh, APEX1 inh)
CCOC(=O)C1=C(C)N=c2s/c(=C\c3ccc(OCC(=O)O)cc3)c(=O)n2C1c1ccccc1OC (centres undefined)	FEN1 inhibitor 79.4µM, APEX1 inh inconclusive (no result: RECQ1 helicase)
Cc1cccc(-n2c(=O)c3ccccc3n(Cc3ccc(F)cc3)c2=O)c1	none (no result: WRN inhibitor, RECQ1 helicase, APEX1 inh)
CCOC(=O)C1=C(C)N=c2s/c(=C\c3ccc(O)c([N+](=O)[O-])c3)c(=O)n2C1c1ccccc1OC (centres undefined)	none (no result: RECQ1 helicase)
COc1ccc(OCCOc2ccc(/C=C3\C(=N)N4N=C(C)SC4=NC3=O)cc2)cc1	APEX1 inh 9.47µM (no result: RECQ1 helicase, BLM inh)
C=CCOC(=O)NC(c1ccc(F)c(F)c1)C(C(=O)CCl)C(=O)OC (centres undefined)	none (no result: WRN inhibitor, FEN1 inhibitor)
Cc1c(Cl)cccc1NC(=O)CN1C(=O)c2ccccc2Sc2ncccc21	none (no result: WRN inhibitor, RECQ1 helicase, APEX1 inh)
CCOC(=O)c1sc(=S)n(-c2ccccc2)c1NC(C)=O	WRN inhibitor inconclusive, FEN1 inhibitor 79.4µM
CCOC(=O)C1=C(Cc2ccc(F)cc2)C(=O)c2ccccc2C1=O	WRN inhibitor 50.1µM, FEN1 inhibitor inconclusive
Cc1ccccc1CSc1nnnn1-c1ccc(C(N)=O)cc1	none (no result: RECQ1 helicase)
Cc1ccc(NC(=O)C2CCCN(c3ncnc4c3nc3n4CCCCC3)C2)c(Br)c1 (centres undefined)	none (no result: WRN inhibitor, RECQ1 helicase, APEX1 inh)
